Assay outcomes: PubChem BioAssay, National Center for Advancing Translational Sciences (NCATS)
The list is not random: actives were taken first. Their share in the collection is about 19%.
DT40 TDP1 CPT – DT40-hTDP1 cell growth loss with CPT; actives 12% (n = 420,000); Potency, µM (series often up to 46.2 µM), most hits filed as inhibitors; chicken DT40 Tdp1-/-;hTDP1 cells + 20 nM CPT, ATP luminescence, 48 h; AID 686979; also: nearly all actives have a fitted effect of over 55% in size
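Cell growth measured by CellTiter-Glo luminescence after a minimum 48 h, 37 C compound exposure with 20 nM CPT in Tdp1-knockout DT40 cells stably expressing hTDP1, seeded 400/well; qHTS titration format.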
DT40 TDP1 no CPT – qHTS for Inhibitors of human tyrosyl-DNA phosphodiesterase 1 (TDP1): qHTS in cells in absence of CPT; DT40 Tdp1-/- hTDP1 cells, no CPT, ATP luminescence, 48 h; Potency, µM (top dose mostly 46.2 µM), actives largely listed as inhibitors; actives 15% (n = 420,000); AID 686978, 2013; also: nearly all actives have a fitted effect of over 55% in size
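Cells were dispensed at 400 per well, compounds added by pin tool, plates incubated ≥48 hr at 37 °C, then CellTiter-Glo added for 30 min at room temperature before luminescence reading. Line: DT40 Tdp1-/- complemented with hTDP1; camptothecin omitted.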
TGFb SMAD3 inh – blocks TGF-b signaling; HepG2 CAGA-GFP TGF-b/SMAD3 reporter, GFP fluorescence, 18 h; TGF-beta stimulated, 500 pg/mL final; Potency, µM (series often up to 46.1 µM), actives largely listed as inhibitors; actives 1.2% (n = 410,000); AID 588855; also: nearly all actives have a fitted effect of over 65% in size
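Cell-based qHTS in HEPG2 carrying a CAGA-GFP Smad reporter; compounds added before 500 pg/mL final TGF-beta, 18 h incubation at 37 degrees C, GFP fluorescence quantified per cell by imaging cytometry.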
HepG2 tox – HepG2 cytotoxicity, counter-screen for TGF-b inhibitors; HepG2 CAGA-GFP viability, ATP luminescence, 18 h; Potency, µM (titrated, usually from 46.1 µM), most hits filed as cytotoxic; actives 0.76% (n = 410,000)
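CellTiter-Glo luminescence gave cytotoxicity after 18 hours at 37 degrees C. The cells were HepG2 CAGA-GFP in 1% FBS DMEM, stimulated with 500 pg/mL TGF-beta after compound addition. %Activity was normalised to no-cell wells (complete cell-killing) and DMSO (no toxicity), and curves were fitted and classified.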
IL-1B inflam inh – blocks inflammasome-driven IL-1 beta release. THP-1 LPS/ATP IL-1B secretion, AlphaLISA, 16 h; stronger effect = lower value. activity change, % at 57.5 µM. actives 4.7% (n = 360,000); in the data active = activity change below about -50%; inconclusive = mostly about -30% to -49%
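THP-1 cells pretreated 1 hr with compounds (up to 57.5 uM final), then stimulated with LPS (250 ng/mL final) plus ATP (1.25 mM final); secreted IL-1B measured by AlphaLISA after 16 hr, decreased signal indicating inhibition.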
TDP1 inh – TDP1 (human) enzyme inhibition; Q9NUW8; recombinant TDP1, AlphaScreen DNA substrate cleavage; Potency, µM (doses to about 130 µM), hits mostly inhibitors; actives 0.28% (n = 350,000); AID 485290; also: nearly all actives have a fitted effect of over 40% in size
Target sequence (Q9NUW8 whole entry, looked up): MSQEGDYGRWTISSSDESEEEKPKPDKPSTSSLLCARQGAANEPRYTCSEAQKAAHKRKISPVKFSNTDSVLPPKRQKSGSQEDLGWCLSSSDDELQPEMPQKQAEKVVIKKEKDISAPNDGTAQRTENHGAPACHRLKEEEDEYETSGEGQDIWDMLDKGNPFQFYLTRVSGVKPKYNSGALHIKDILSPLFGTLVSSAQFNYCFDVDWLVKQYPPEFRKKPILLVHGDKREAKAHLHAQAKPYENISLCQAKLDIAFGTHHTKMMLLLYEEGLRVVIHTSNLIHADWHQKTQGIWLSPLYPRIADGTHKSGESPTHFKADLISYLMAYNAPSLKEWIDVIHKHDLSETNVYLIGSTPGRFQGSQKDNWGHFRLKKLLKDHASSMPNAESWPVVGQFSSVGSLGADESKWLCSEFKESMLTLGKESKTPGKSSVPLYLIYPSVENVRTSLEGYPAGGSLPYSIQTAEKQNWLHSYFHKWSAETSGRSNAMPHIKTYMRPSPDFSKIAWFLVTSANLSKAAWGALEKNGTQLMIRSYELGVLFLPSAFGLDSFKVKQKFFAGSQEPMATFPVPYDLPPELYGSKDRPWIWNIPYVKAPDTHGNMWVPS
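Enzyme-compound mixtures sat 15 min at room temperature, followed by a 5 min reaction with 15 nM final substrate and 10 min with AlphaScreen beads. Recombinant human Tdp1 was used at 1 nM final.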
Large screens that a line does not name were inactive. Unless noted, calls follow the shape of the dose curve; as a rule, active = well fitted curve in the direction sought with a large enough effect; inconclusive = small, poorly fitted or top-dose-only effect, or another doubt; inactive = no such curve, though single readings can be large; an effect the other way counts as inactive or inconclusive.

O=C(NC1CCSc2ccccc21)c1cc([N+](=O)[O-])ccc1N1CCOCC1 (stereo not drawn)	DT40 TDP1 no CPT inconclusive
CCC1CCCCN1CCCNC(=O)c1cn(CC(C)C)c(=O)c2cc(OC)c(OC)cc12 (stereo not drawn)	DT40 TDP1 no CPT 1.8µM, IL-1B inflam inh inconclusive
O=C(C1Cc2ccccc2CN1S(=O)(=O)c1ccccc1[N+](=O)[O-])N1CCOCC1 (stereo not drawn)	DT40 TDP1 CPT 21µM, DT40 TDP1 no CPT inconclusive
Cc1c(C(=O)N(Cc2ccc(N(C)C)cc2)Cc2ccco2)oc2cc(Br)ccc12	DT40 TDP1 CPT 23µM, DT40 TDP1 no CPT 9.2µM (no result: TGFb SMAD3 inh, IL-1B inflam inh)
COCc1cc(N2CCN(c3ccccc3F)CC2)nc(-c2ccccc2)n1	DT40 TDP1 CPT inconclusive, DT40 TDP1 no CPT 11.6µM
Cc1nn(-c2ccccc2)c(-c2ccccc2[N+](=O)[O-])c1C(=O)O	none
O=C1c2ccccc2C(=O)N1c1ccc2ccccc2n1	none (no result: DT40 TDP1 CPT, DT40 TDP1 no CPT, TGFb SMAD3 inh, HepG2 tox, IL-1B inflam inh)
O=C1CC2CC1C(C(=O)O)C2C(=O)O (stereo not drawn)	none (no result: TDP1 inh)
CCOC(=O)Cc1cc(=O)n(-c2nc3ccccc3s2)[nH]1	DT40 TDP1 no CPT 18.4µM
O=C(NCc1cccnc1)Nc1ccc(Br)cc1	none
CC1(C)CC(=O)C2=C(C1)NC(Nc1nc3ccccc3o1)=NC21CCCCC1	DT40 TDP1 CPT inconclusive, DT40 TDP1 no CPT 23µM
COc1ccc(C(=O)CSc2nnc(-c3ccco3)n2CC2CCCO2)cc1 (stereo not drawn)	DT40 TDP1 CPT inconclusive, DT40 TDP1 no CPT inconclusive
C=CC[C@H](CC(=O)N(CCO)Cc1ccccc1)C(=O)N[C@H](COC(=O)[C@H](CC=C)CC(=O)OC(C)(C)C)Cc1ccccc1	DT40 TDP1 CPT 23.1µM, DT40 TDP1 no CPT 20.6µM, TGFb SMAD3 inh inconclusive
CC(C)CC1C(=O)N(Cc2cn(CC3CCCCC3)nn2)CCS(=O)(=O)N1Cc1ccc(-c2ccncc2)cc1 (stereo not drawn)	DT40 TDP1 CPT inconclusive, DT40 TDP1 no CPT 15µM (no result: TDP1 inh)
Cc1ccc(OCc2cc(=O)n3c4c(sc3n2)CCCC4)c(C)c1	none (no result: IL-1B inflam inh)
NC(=O)CC(NC(=O)c1ccc(Br)cc1)c1ccc(NC2CCCCCC2)c([N+](=O)[O-])c1 (stereo not drawn)	DT40 TDP1 CPT 16µM, DT40 TDP1 no CPT 16µM (no result: TDP1 inh)
O=C(NNC(=O)c1cc2ccccc2cc1O)c1cccs1	DT40 TDP1 CPT 23.1µM, DT40 TDP1 no CPT inconclusive (no result: TDP1 inh)
CC(C)CC(COCc1ccc(F)cc1)N1CCN(C(=O)c2cccc(C(F)(F)F)c2)CCC1=O (stereo not drawn)	DT40 TDP1 CPT inconclusive, DT40 TDP1 no CPT inconclusive
COc1ccc(-c2csc(NCCc3nc4cc(Cl)c(Cl)cc4n3CCCO)n2)cc1	DT40 TDP1 CPT inconclusive, DT40 TDP1 no CPT 18µM, TGFb SMAD3 inh inconclusive, IL-1B inflam inh -58 (no result: TDP1 inh)
COc1ccc(S(=O)(=O)N(CC(=O)NCc2ccccc2)c2ccc(C)cc2)cc1OC	DT40 TDP1 CPT inconclusive, DT40 TDP1 no CPT 6.5µM, TGFb SMAD3 inh inconclusive (no result: IL-1B inflam inh)
Fc1ccccc1N1CCN(Cc2nc(-c3ccccc3)no2)CC1	none
Cc1ccc(NC(=O)c2cccc(N3C(=O)C4C5C=CC(C5)C4C3=O)c2)cc1C (stereo not drawn)	DT40 TDP1 CPT 23.1µM, DT40 TDP1 no CPT 20.6µM
CCOc1ccc(C(=O)Nc2ccc(NC(=O)c3ccccc3)c(C)c2)cc1[N+](=O)[O-]	DT40 TDP1 no CPT inconclusive
COc1ccc(-c2noc(C3CCCN(C(=O)c4ccccc4OC)C3)n2)cc1OC (stereo not drawn)	DT40 TDP1 CPT inconclusive, DT40 TDP1 no CPT inconclusive
O=C(NCc1nc2ccccc2[nH]1)C1=C[C@H](c2ccc(C(F)(F)F)cc2)C[C@H](OCc2ccc(CO)cc2)O1	DT40 TDP1 CPT inconclusive, DT40 TDP1 no CPT inconclusive, TGFb SMAD3 inh 11.2µM, IL-1B inflam inh inconclusive
CCCN(CC(=O)Nc1ccccc1C)C(=O)C1CCN(S(=O)(=O)c2ccc(C)c(C)c2)CC1	DT40 TDP1 CPT inconclusive, DT40 TDP1 no CPT inconclusive, IL-1B inflam inh inconclusive (no result: TDP1 inh)
CN(c1cccc(NS(=O)(=O)c2ccccc2)c1)S(C)(=O)=O	none
CCC(c1nnnn1-c1c(C)cccc1C)N1CCN(CC)CC1 (stereo not drawn)	none (no result: TGFb SMAD3 inh, HepG2 tox, TDP1 inh)
Cc1cc2c(n1-c1ccc(C(=O)NCCc3ccccc3)cc1)CCC(C)C2 (stereo not drawn)	DT40 TDP1 CPT 18.4µM, DT40 TDP1 no CPT 20.6µM, TGFb SMAD3 inh inconclusive (no result: IL-1B inflam inh)
CCCn1c(N2CCN(C(=O)/C=C/C(=O)O)CC2)nc2ccccc21	none (no result: TDP1 inh)
CN(C)c1cc[n+](CC(=O)Nc2ccc([N+](=O)[O-])cc2Cl)cc1	DT40 TDP1 CPT inconclusive, DT40 TDP1 no CPT inconclusive
